Pf growth 48h – inhibits P. falciparum growth in the first generation, 48 h; AID 504832; 5.9% of 310,000 active; Potency, µM (series often up to 28.7 µM), inactives show at the highest dose activity change, negative = inhibition, most hits filed as inhibitors; P. falciparum luciferase growth in erythrocytes, 48 h; further: potency means the concentration at half of the fitted maximal effect; on the % scale 0 is the no-effect control and ±100 the full control effect
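Luciferase-expressing parasites in RBCs, 2% Hct / 0.1% parasitemia final; RPMI 1640 + 0.5% Albumax; 37 C, 5% CO2, one generation; luminescence read-out, lower signal = inhibition.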
Pf growth 96h – P. falciparum growth inhibition at 96 hours. P. falciparum luciferase reporter growth, 96 h. Potency, µM (doses to about 28.7 µM), for the others: at the top dose activity change, negative = inhibition, hits mostly inhibitors. AID 504834. 6.9% of 320,000 active; further: potency means the concentration at half of the fitted maximal effect; on the % scale 0 is the no-effect control and ±100 the full control effect
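Luminescence readout: decreased luciferase signal marks inhibited growth of reporter-expressing P. falciparum in infected red cells (2% hematocrit, 0.05% parasitemia final), exposed to compound two generations (96 h, 37 C, 5% CO2).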
Shiga inhibitor – blocks Shiga toxin action in Vero cells; Vero cells, Shiga toxin protein synthesis inhibition reporter; inhibition, % at 38.7 µM; AID 2315; 9.2% of 290,000 active; in the data active means inhibition mostly above about 28%, no sharp cut-off; inactive means mostly below about 43%; further: 0% is about no effect
HCV inh – inhibitors of hepatitis C virus infection. Huh7.5.1 HCVcc-Cre infection, luciferase reporter, 44 h. Potency, µM (doses to about 41.8 µM), without a hit: top-dose activity change, negative = inhibition, actives largely listed as inhibitors. 3.4% of 340,000 active. AID 651820; further: potency means the concentration at half of the fitted maximal effect; on the % scale 0 is the no-effect control and ±100 the full control effect
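A cell-based infection assay in which seeded cells (1,000 per well) receive test compound after 4 h, are inoculated with HCVcc-Cre at approximately 0.5 moi, and are incubated 44 h before luminescence detection.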
AMA1 RON2 block – disrupts binding of P. falciparum AMA1 to RON2; 0.2% of 360,000 active; AlphaScreen AMA1-biotinylated RON2 peptide binding; Potency, µM (top dose mostly 58.2 µM), without a hit: at the highest dose activity change, negative = inhibition, hits mostly inhibitors; AID 720542;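 further: potency means the concentration at half of the fitted maximal effect; 0% = vehicle wells and -100% = peptide control; nearly all actives have a fitted effect of over 45% in size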
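AMA1 (3D7) with his tag at 25 nM final met compounds first, then biotinylated RON2 peptide at 25 nM; detection used donor plus acceptor beads, 10 µg/mL apiece, read by AlphaScreen after 30 min at room temperature.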
CHX counter – counter-screen for Shiga toxin inhibitors: cycloheximide protein synthesis inhibition; max response, %; cell reporter, cycloheximide protein synthesis inhibition counterscreen; 12% of 300,000 active; in the data active means max response mostly above about 13%, no sharp cut-off; inactive means mostly below about 14%; further: read at 38.3 µM for the half of the compounds with a filed dose; 0% is about no effect
* hit, by the source's call; i = inactive; ? = inconclusive; nt = no result given. The list is not random: actives were taken first. Their share in the collection is about 21%. Unless noted, the call rests on the fitted dose curve; in most records, active means well fitted curve in the direction sought with a large enough effect; inconclusive means small, poorly fitted or top-dose-only effect, or another doubt; inactive means no such curve, though single readings can be large; an effect the other way counts as inactive or inconclusive.

SMILES	Pf growth 48h	Pf growth 96h	Shiga inhibitor	HCV inh	AMA1 RON2 block	CHX counter
Cn1c(CCN2CCN(c3ccccn3)CC2)nc2cc(NC(=O)COc3ccc(Cl)cc3)ccc21	?	?	-4	2.2µM*	-2%	-2
Cc1ccc(C)c(C(=O)OCC(=O)Nc2ccc(N3CCOCC3)cc2)c1	-6%	3%	-13	-2%	-17%	0
COc1ccccc1-c1nnc2sc(COc3ccc(F)cc3)nn12	1.5µM*	18%	-7	-6%	16%	1
CCN=c1scc(C)n1/N=C/c1cc(Br)c(O)c(Br)c1	?	?	32*	-17%	21%	20
CSc1cccc(NC(=O)C2CCCN(S(=O)(=O)c3ccc(F)cc3)C2)c1 (configuration not stated)	?	-95%	-14	?	-13%	-2
Cc1cccc(C)c1NC(=O)c1csc(COCCO)n1	nt	nt	nt	nt	5%	nt
O=C(C(=O)N1CCC(c2ccccc2)CC1)c1cccc([N+](=O)[O-])c1	nt	nt	nt	nt	-26%	nt
CC[n+]1c(-c2ccccc2)csc1Nc1c(C)n(C)n(-c2ccccc2)c1=O	-9%	11%	-10	?	15%	-1
CCOCCCNC(=O)C(NC(=O)Cc1cccs1)c1ccc(Cl)cc1 (configuration not stated)	4%	?	-9	16%	10%	-3
O=C(CSc1nn(-c2ccc(F)cc2)c(=S)s1)N1CCN(C(=O)c2ccco2)CC1	-14%	nt	14	?	-1%	-6
Oc1cc(CNC2CCCCC2)c(O)cc1CNC1CCCCC1	nt	nt	nt	-21%	-22%	nt
CC(=O)c1sc(NC(=O)CCS(=O)(=O)c2ccccc2)nc1C	2%	-1%	58*	13µM*	17%	57*
CC(=O)C1CN(S(=O)(=O)c2ccc(C)cc2)C(c2ccccc2)CC1C (configuration not stated)	nt	nt	nt	nt	-13%	nt
Cc1ccc(-n2c(SCC(=O)NCc3ccco3)nc3c(sc4ccccc43)c2=O)cc1	?	-28%	119*	?	3%	53*
O=c1cc(-c2ccco2)nc(SCc2cccc(Cl)c2)[nH]1	-1%	?	nt	1%	-1%	10
C/C(CC(=O)N1CCCC1)=N\NC(=O)c1cc2ccccc2cc1O	?	-24%	48	-12%	96%	14
CCCOC(=O)c1ccc(NC(=O)c2ccc(Br)o2)cc1	?	?	52*	?	-19%	56*
O=[N+]([O-])c1cccc(C=NN2CCCCCC2)c1	nt	nt	nt	?	18µM*	nt
O=C(NCCc1ccccc1)C(=O)NCC1OCCCN1S(=O)(=O)c1cccs1 (configuration not stated)	-28%	5%	14	10%	2%	-3
Cc1ccc(S(=O)(=O)N2C[C@H]3C(=O)C[C@@H](c4ccccc4C)N(S(=O)(=O)c4ccc(C)cc4)[C@H]3C[C@H]2c2ccccc2)cc1	nt	nt	nt	nt	-1%	nt
C/C=C/C(=O)Nc1cccc(C2=NOC3(C2)C[C@H](C(N)=O)N(C(=O)c2ccccc2C(=O)c2ccccc2)C3)c1 (some centres not stated)	9.3µM*	12µM*	-10	nt	nt	-6
Cc1ccc(S(=O)(=O)Nc2cc(C(=O)NCCN(C)C)ccc2N2CCCCC2)cc1	9.3µM*	?	-4	?	-6%	-2
COc1ccccc1OCC(=O)NCCSCc1ccccc1Cl	?	22%	-44	10%	1%	13
Cn1nc(C(C)(C)C)cc1C(=O)N1CCCC(C)(C(=O)NS(=O)(=O)C2CC2)C1 (configuration not stated)	nt	nt	nt	nt	-3%	nt
COc1ccc(Cl)cc1NC(=O)C/C(C)=N/NC(=O)c1ccccc1Cl	-9%	13µM*	nt	8%	71%	12
SMILES	Pf growth 48h	Pf growth 96h	Shiga inhibitor	HCV inh	AMA1 RON2 block	CHX counter
Cc1ccc(/C=N/NC(=O)c2cccs2)cc1[N+](=O)[O-]	72%	138%	78*	-14%	-2%	39*
COc1ccc(C2=NN(C(=O)CSc3nc(=O)n4cc(C)ccc4n3)C(c3ccc(C)cc3)C2)cc1 (configuration not stated)	?	8.3µM*	nt	?	2%	nt
CCC1Oc2ccccc2N(CC(=O)Nc2ccc3c(c2)OCCO3)C1=O (configuration not stated)	15%	-11%	94*	5%	-1%	17*
Cc1cccc(NC(=O)CSCC(=O)Nc2ccccc2C(=O)NC2CC2)c1	-5%	2%	nt	-3%	5%	nt
C=CCN1C(c2cccc(C(F)(F)F)c2)=CS/C1=C(/C#N)c1nnc(N2CCOCC2)n1-c1ccccc1	10µM*	12µM*	-18	?	-16%	-6
CCC(C)NC(=O)c1c(N)n(/N=C/c2cccnc2)c2nc3ccccc3nc12 (configuration not stated)	?	?	61	14µM*	23%	4
Cc1ccc(Cl)cc1NC(=S)N/N=C/c1cccc2ccccc12	2.1µM*	?	12	?	27%	2
CCCn1nc(C(=O)NNC(=O)CSC(C)C(=O)Nc2cc(C)on2)c2ccccc2c1=O (configuration not stated)	-1%	0%	12	8%	94%	-2
Cc1ccc(NC(=O)CN2C(=O)S/C(=C\c3ccc(C(=O)O)cc3)C2=O)cc1	9%	15µM*	nt	4%	6%	-2
O=C(COC(=O)CCC1CCCC1)Nc1ccc(F)cc1Cl	14%	1%	nt	?	14%	nt
C=CCN(CC=C)CCOc1ccc(OC(C)C)cc1	?	?	84*	5%	?	18*
CN(Cc1ccccc1)Cc1nc2c(c(=O)n(C)c(=O)n2C)n1Cc1ccc(Cl)cc1	-26%	-8%	-1	14µM*	11%	-4
C/C(=N\NC(=O)c1cccs1)C(C)(C)C	102%	55%	57*	18%	48%	71*
CCc1nnc(NC(=O)/C=C/c2cccs2)s1	188%	89%	40	-1%	3%	17*
Oc1ccc(Nc2ccc3ccccc3c2)cc1	nt	nt	nt	-24%	14µM*	nt
COCCN1C(=O)c2oc3ccccc3c(=O)c2C1c1cccc(O)c1 (configuration not stated)	nt	9%	-2	3%	-3%	-2
CCOC(=O)C1=C(C)N=c2s/c(=C\c3ccc(O)c([N+](=O)[O-])c3)c(=O)n2C1c1ccccc1OC (configuration not stated)	?	-95%	-3	4%	-5%	2
Cc1ccccc1C(=O)c1c[nH]c(C(=O)NCC2CCCO2)c1 (configuration not stated)	5%	-10%	-1	-2%	7%	-2
